PubChem BioAssay
Unmarked numbers belong to inactive results. This is one part of the list. Calls of active or inactive are those of the source.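 How the source made its calls, unless noted: active means mean inhibition above a cutoff equal to the average over all tested compounds plus one standard deviation (cut at about 70% in these data); inactive means the rest.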

Tested on: not listed separately
Experiment: GAL4-VP16 reporter modulators, confirmation, counter-screen for NR2E3 agonist project, cell-based, luminescence, CHO-S, high throughput (AID 624379);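 further: luciferase from a UAS reporter driven by GAL4-VP16 transactivation; 0% = DMSO with VP16-transfected cells and 100% = DMSO with cells lacking VP16; higher means less reporter light so more repression of VP16 activity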
Settings: CHO-S GAL4-VP16 luciferase reporter, at 3.98 µM, stronger effect = higher value

| SMILES | inhibition |
| --- | --- |
| CCNC(=O)CCc1nc(-c2ccc(C(C)(C)C)cc2)no1 | 77.8% (active) |
| COc1cccc(/C=N/Nc2ncc(C(F)(F)F)cc2Cl)c1O | 75.5% (active) |
| CN(c1ccc2nc3ccccc3c(=O)n2n1)C1CCCCC1 | 10.8% |
| Cn1nccc1C(=O)NC1CCCc2c1cnn2-c1ccc(F)cc1F (stereo not given) | 86.3% (active) |
| COc1ccc(C(=O)Nc2ccccc2C(=O)N/N=C/c2ccc(O)c(OC)c2)cc1 | -33% |
| COc1cc(NC(=O)c2ccccc2NS(=O)(=O)c2ccc(Cl)s2)cc(OC)c1 | 90.3% (active) |

Tested on: not listed separately
Experiment: StAR promoter reporter inhibitors, counter-screen for LRH-1 inverse agonist project, cell-based, luminescence, high throughput (AID 651611; in the data active means inhibition above about 28%)
Settings: StAR promoter luciferase reporter counterscreen, at 3.6 µM, stronger effect = higher value

| SMILES | inhibition |
| --- | --- |
| Cc1cccc(NC(=O)c2ccc([N+](=O)[O-])o2)c1 | 21.1% |
| C[C@@H]1C[C@@H]2O[C@H]2/C=C\C=C\C(=O)Cc2c(Cl)c(O)cc(O)c2C(=O)O1 | 55.7% (active) |
| CN(c1ccc2nc3ccccc3c(=O)n2n1)C1CCCCC1 | 59.8% (active) |
| Cn1nccc1C(=O)NC1CCCc2c1cnn2-c1ccc(F)cc1F (stereo not given) | 20.2% |
| COc1ccc(C(=O)Nc2ccccc2C(=O)N/N=C/c2ccc(O)c(OC)c2)cc1 | 19% |

Biological target: Nuclear receptor subfamily 5 group A member 2 (Homo sapiens) (UniProt O00482)
Experiment: LRH-1 (NR5A2) inverse agonists, retest, confirmation, cell-based, luminescence (AID 651613; in the data active means inhibition above about 42%;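 further: HEK293T cells co-transfected with LRH-1 and StAR promoter luciferase reporter; 0% = vehicle wells and 100% = parental cells lacking receptor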)
Settings: cell-based LRH-1 luciferase reporter, inverse agonism; at 3.6 µM; stronger effect = higher value

Chain of Nuclear receptor subfamily 5 group A member 2 (Homo sapiens) (O00482 whole entry, looked up): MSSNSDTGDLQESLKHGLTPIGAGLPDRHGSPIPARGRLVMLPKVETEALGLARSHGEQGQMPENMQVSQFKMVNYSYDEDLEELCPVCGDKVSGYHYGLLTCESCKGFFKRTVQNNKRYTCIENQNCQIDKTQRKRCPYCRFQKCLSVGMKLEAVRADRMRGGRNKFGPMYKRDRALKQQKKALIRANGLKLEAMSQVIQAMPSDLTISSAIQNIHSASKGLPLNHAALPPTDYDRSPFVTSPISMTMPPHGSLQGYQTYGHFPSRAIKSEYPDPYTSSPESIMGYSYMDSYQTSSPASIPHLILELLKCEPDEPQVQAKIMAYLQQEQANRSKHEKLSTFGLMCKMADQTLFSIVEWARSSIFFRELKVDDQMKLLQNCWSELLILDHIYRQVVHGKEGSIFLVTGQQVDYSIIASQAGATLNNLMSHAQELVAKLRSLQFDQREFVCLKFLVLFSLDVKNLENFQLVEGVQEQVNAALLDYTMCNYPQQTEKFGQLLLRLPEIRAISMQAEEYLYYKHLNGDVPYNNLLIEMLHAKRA

| SMILES | inhibition |
| --- | --- |
| Cc1cccc(NC(=O)c2ccc([N+](=O)[O-])o2)c1 | 58.8% (active) |
| C[C@@H]1C[C@@H]2O[C@H]2/C=C\C=C\C(=O)Cc2c(Cl)c(O)cc(O)c2C(=O)O1 | 68.5% (active) |
| CN(c1ccc2nc3ccccc3c(=O)n2n1)C1CCCCC1 | 14.8% |
| Cn1nccc1C(=O)NC1CCCc2c1cnn2-c1ccc(F)cc1F (stereo not given) | 62.8% (active) |
| COc1ccc(C(=O)Nc2ccccc2C(=O)N/N=C/c2ccc(O)c(OC)c2)cc1 | -69.7% |

Biological target: Steroidogenic factor 1 (Homo sapiens) (UniProt Q13285)
Experiment: SF1 (NR5A1) inverse agonists, counter-screen for LRH-1 inverse agonist project, cell-based, luminescence, high throughput (AID 651614; in the data active means inhibition above about 44%;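 further: cells cotransfected with StAR promoter reporter and SF1 expression vector; 0% = vehicle on cells with receptor and 100% = vehicle on cells lacking receptor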)
Settings: cell-based SF1 luciferase reporter, at 3.6 µM, stronger effect = higher value

Chain of Steroidogenic factor 1 (Homo sapiens) (Q13285 whole entry, looked up): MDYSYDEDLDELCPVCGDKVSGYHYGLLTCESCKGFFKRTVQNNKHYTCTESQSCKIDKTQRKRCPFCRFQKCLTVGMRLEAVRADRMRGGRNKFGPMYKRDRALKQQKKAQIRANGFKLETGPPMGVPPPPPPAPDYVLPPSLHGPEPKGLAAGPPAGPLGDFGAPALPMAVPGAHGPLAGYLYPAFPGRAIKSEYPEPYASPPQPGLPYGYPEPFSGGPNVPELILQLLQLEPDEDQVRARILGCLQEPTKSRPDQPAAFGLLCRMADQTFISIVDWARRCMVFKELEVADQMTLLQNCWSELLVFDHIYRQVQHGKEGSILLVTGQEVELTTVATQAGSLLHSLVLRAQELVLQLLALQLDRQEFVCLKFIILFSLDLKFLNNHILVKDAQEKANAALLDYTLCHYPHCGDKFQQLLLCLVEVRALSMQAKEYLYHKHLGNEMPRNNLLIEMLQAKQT

| SMILES | inhibition |
| --- | --- |
| Cc1cccc(NC(=O)c2ccc([N+](=O)[O-])o2)c1 | 57% (active) |
| C[C@@H]1C[C@@H]2O[C@H]2/C=C\C=C\C(=O)Cc2c(Cl)c(O)cc(O)c2C(=O)O1 | 56.9% (active) |
| CN(c1ccc2nc3ccccc3c(=O)n2n1)C1CCCCC1 | 57.6% (active) |
| Cn1nccc1C(=O)NC1CCCc2c1cnn2-c1ccc(F)cc1F (stereo not given) | 67.1% (active) |
| COc1ccc(C(=O)Nc2ccccc2C(=O)N/N=C/c2ccc(O)c(OC)c2)cc1 | 11.7% |

Tested on: not listed separately
Experiment: VP16 transactivation reporter inhibitors, counter-screen for LRH-1 inverse agonist project, cell-based, luminescence, high throughput (AID 651615; in the data active means inhibition above about 33%)
Settings: Gal4-VP16 luciferase reporter cells, at 3.6 µM, stronger effect = higher value

| SMILES | inhibition |
| --- | --- |
| Cc1cccc(NC(=O)c2ccc([N+](=O)[O-])o2)c1 | -13.2% |
| C[C@@H]1C[C@@H]2O[C@H]2/C=C\C=C\C(=O)Cc2c(Cl)c(O)cc(O)c2C(=O)O1 | 79.3% (active) |
| CN(c1ccc2nc3ccccc3c(=O)n2n1)C1CCCCC1 | 18% |
| Cn1nccc1C(=O)NC1CCCc2c1cnn2-c1ccc(F)cc1F (stereo not given) | 57.1% (active) |
| COc1ccc(C(=O)Nc2ccccc2C(=O)N/N=C/c2ccc(O)c(OC)c2)cc1 | -41.2% |

Tested on: transactivating tegument protein VP16 (Human herpesvirus 1)
Experiment: VP16 transactivation reporter inhibitors, counter-screen for SRC2 inhibitor project, cell-based, luminescence, single concentration (AID 652007; in the data active means inhibition above about 36%)
Settings: cell-based VP16 transactivation luciferase reporter, at 8.9 µM, stronger effect = higher value

| SMILES | inhibition |
| --- | --- |
| CCOc1cc(C(=O)N2CCc3cc(OC)c(OC)cc3C2)ccc1OC(F)F | -28% |
| CN(c1ccc2nc3ccccc3c(=O)n2n1)C1CCCCC1 | 50.9% (active) |
| COc1ccc(C(=O)Nc2ccccc2C(=O)N/N=C/c2ccc(O)c(OC)c2)cc1 | 64.8% (active) |

Biological target: Nuclear receptor coactivator 2 (Homo sapiens) (UniProt Q15596)
Experiment: SRC2 coactivator transcriptional activity inhibitors, confirmation, cell-based, luminescence, HEK293, triplicate (AID 652008;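 active means mean inhibition above 46.5%, the solvent-only control mean plus 3 SD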;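 further: 0% = DMSO-treated cells and 100% = Gossypol at 36 µM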)
Settings: HEK293 GAL4-SRC2 luciferase reporter, at 8.9 µM, stronger effect = higher value

Chain of Nuclear receptor coactivator 2 (Homo sapiens) (Q15596 whole entry, looked up): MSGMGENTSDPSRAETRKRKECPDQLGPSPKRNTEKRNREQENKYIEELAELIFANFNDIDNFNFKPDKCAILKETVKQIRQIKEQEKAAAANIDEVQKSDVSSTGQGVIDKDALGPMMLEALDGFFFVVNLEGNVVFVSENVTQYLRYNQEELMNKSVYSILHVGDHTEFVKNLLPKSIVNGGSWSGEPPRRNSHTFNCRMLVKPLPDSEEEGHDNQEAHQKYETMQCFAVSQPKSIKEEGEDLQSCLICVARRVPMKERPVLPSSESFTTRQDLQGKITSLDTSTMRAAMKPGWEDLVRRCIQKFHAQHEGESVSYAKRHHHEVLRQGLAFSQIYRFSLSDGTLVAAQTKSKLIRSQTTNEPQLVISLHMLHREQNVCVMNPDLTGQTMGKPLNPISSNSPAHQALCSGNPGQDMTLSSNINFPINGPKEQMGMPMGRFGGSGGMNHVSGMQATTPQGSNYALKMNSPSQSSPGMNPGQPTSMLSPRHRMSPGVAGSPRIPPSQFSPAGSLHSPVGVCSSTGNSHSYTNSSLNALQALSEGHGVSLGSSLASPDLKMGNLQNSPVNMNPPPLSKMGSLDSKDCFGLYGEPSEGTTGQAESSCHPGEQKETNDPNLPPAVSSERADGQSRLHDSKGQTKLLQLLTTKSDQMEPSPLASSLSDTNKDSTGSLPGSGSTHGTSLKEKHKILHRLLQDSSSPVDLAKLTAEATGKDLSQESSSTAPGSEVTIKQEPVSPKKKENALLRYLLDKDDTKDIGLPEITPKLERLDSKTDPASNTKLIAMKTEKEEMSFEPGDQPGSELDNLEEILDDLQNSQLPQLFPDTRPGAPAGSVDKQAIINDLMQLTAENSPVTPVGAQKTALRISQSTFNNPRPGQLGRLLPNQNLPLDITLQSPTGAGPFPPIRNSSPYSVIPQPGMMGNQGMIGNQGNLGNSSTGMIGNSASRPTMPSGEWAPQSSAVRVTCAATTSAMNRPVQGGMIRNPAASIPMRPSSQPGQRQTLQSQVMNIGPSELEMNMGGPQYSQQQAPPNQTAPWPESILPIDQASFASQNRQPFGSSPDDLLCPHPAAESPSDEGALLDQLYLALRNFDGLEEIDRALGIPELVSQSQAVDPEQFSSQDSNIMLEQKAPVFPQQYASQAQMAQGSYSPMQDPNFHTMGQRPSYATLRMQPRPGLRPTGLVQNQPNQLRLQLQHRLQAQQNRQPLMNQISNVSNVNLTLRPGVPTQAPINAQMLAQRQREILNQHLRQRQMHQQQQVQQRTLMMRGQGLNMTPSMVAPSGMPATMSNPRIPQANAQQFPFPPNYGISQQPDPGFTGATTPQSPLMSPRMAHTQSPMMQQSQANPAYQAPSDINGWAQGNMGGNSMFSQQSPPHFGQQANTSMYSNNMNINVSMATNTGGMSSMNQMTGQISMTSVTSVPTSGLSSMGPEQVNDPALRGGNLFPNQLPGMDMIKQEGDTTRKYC

| SMILES | inhibition |
| --- | --- |
| CCOc1cc(C(=O)N2CCc3cc(OC)c(OC)cc3C2)ccc1OC(F)F | 14.7% |
| CN(c1ccc2nc3ccccc3c(=O)n2n1)C1CCCCC1 | 86% (active) |
| COc1ccc(C(=O)Nc2ccccc2C(=O)N/N=C/c2ccc(O)c(OC)c2)cc1 | 59.3% (active) |

Tested on: not listed separately
Experiment: Gal4-VP16 luciferase reporter inhibitors, counter-screen for COUP-TFII antagonist project, cell-based, luminescence, HEK293 (AID 687007; in the data active means inhibition above about 13%)
Settings: at 8.5 µM, stronger effect = higher value

| SMILES | inhibition |
| --- | --- |
| C[C@@H]1C[C@@H]2O[C@H]2/C=C\C=C\C(=O)Cc2c(Cl)c(O)cc(O)c2C(=O)O1 | 64.3% (active) |
| CN(c1ccc2nc3ccccc3c(=O)n2n1)C1CCCCC1 | 64.8% (active) |
| Cn1nccc1C(=O)NC1CCCc2c1cnn2-c1ccc(F)cc1F (stereo not given) | -3.41% |
| COc1ccc(C(=O)Nc2ccccc2C(=O)N/N=C/c2ccc(O)c(OC)c2)cc1 | 7.03% |

Biological target: COUP transcription factor 2 (Homo sapiens) (UniProt P24468)
Experiment: NR2F2 transcriptional activity inhibitors, confirmation, cell-based, luciferase reporter, HEK293, triplicate (AID 687008;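 active means mean inhibition over three repeats above a set limit taken from the earlier primary screen, cut at about 38% in these data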;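 further: 100% = cells given the luciferase reporter alone without the COUP-TF2 vector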)
Settings: HEK293 NGFI-A luciferase reporter, luminescence; at 8.5 µM; stronger effect = higher value

Chain of COUP transcription factor 2 (Homo sapiens) (P24468 whole entry, looked up): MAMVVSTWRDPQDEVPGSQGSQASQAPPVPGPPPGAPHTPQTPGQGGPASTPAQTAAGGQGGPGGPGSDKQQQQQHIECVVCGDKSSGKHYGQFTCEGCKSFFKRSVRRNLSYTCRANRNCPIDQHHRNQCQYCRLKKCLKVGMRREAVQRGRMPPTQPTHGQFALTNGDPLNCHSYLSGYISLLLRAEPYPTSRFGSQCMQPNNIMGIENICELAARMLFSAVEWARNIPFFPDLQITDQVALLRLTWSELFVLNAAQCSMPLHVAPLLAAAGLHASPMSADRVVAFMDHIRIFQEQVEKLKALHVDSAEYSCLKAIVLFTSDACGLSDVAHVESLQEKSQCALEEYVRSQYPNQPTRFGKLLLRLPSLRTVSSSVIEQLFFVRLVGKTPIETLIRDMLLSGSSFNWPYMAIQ

| SMILES | inhibition |
| --- | --- |
| C[C@@H]1C[C@@H]2O[C@H]2/C=C\C=C\C(=O)Cc2c(Cl)c(O)cc(O)c2C(=O)O1 | 68% (active) |
| CN(c1ccc2nc3ccccc3c(=O)n2n1)C1CCCCC1 | 87.9% (active) |
| Cn1nccc1C(=O)NC1CCCc2c1cnn2-c1ccc(F)cc1F (stereo not given) | 62.2% (active) |
| COc1ccc(C(=O)Nc2ccccc2C(=O)N/N=C/c2ccc(O)c(OC)c2)cc1 | 75.2% (active) |
